# Data taken from the supplement of paper PMC6555819.
# Legend:
# Experiment in all cases: PBM binding z-score (relative to random genomic background probes); higher = stronger binding; sequences stand for … in GC…GCGATTGACAGCGTAGAATGAAGG
# [1] = tested on: RARb homodimer (NR concentration 270 nM)
# Procedure, shortened: (§1)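 Ligand-free nuclear receptor dimers were applied to custom Agilent 4×180K protein-binding microarrays whose double-stranded probes carried direct-repeat seeds, single-nucleotide variants, half-site ablations and random human genomic background sequences in 34-nt variable regions. Incubation lasted 1 h. Binding z-scores were computed against the random background probes from regression-normalized fluorescence.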
# [2] = tested on: RARg:RXRa (NR concentration 270 nM, RXRa partner concentration 90 nM)
# Procedure, shortened: as §1
# [3] = tested on: RARg homodimer (NR concentration 270 nM)
# Procedure, shortened: as §1
# [4] = tested on: RXRa DBDmut IVT, anti-RXR (DBD mutation: RXRa K156A/R161A, NR concentration 90 nM)
# Procedure, shortened: as §1
# [5] = tested on: RXRa homodimer (NR concentration 180 nM)
# Procedure, shortened: as §1
# [6] = tested on: THRa:RXRa (NR concentration 90 nM, RXRa partner concentration 90 nM)
# Procedure, shortened: as §1
# [7] = tested on: THRa homodimer (NR concentration 90 nM)
# Procedure, shortened: as §1
# [8] = tested on: VDR:RXRa (NR concentration 270 nM, RXRa partner concentration 90 nM)
# Procedure, shortened: as §1
# [9] = tested on: VDR homodimer (NR concentration 270 nM)
# Procedure, shortened: as §1
Sequence,PBM binding z-score [1],PBM binding z-score [2],PBM binding z-score [3],PBM binding z-score [4],PBM binding z-score [5],PBM binding z-score [6],PBM binding z-score [7],PBM binding z-score [8],PBM binding z-score [9]
GCAGACAGGTGAAACGCAGGTAACTCGGGGTGGC,0.185,0.966,0.131,-0.847,0.633,1.55,-0.0919,-0.198,-0.486
CCAGACAGGTGAAAGGTAACACAGTCTGGTACGC,1.1,1.72,1.07,-0.201,2.27,1.02,-0.219,0.959,-0.147
CCTTACGGGTCACTGACAGATTATAGCATTTGGA,3.01,4.96,4.43,2.1,4.89,2.38,0.495,3.13,0.842
ATCTATAGGTAAAAGTTCAGTGAATCCCGAGGAT,2.32,1.92,2.03,0.768,1.99,0.789,-0.138,1.28,1.46
TGAATGAGGCTATAAGATCAGGGAACGTTGCAAA,-0.742,-0.102,0.256,-1.09,-0.0491,-0.134,-0.324,-0.38,-0.554
TCCTATAGGTAAATGCTAGGTGAAAGTCCGATCT,0.372,0.374,0.00496,1.14,0.554,1.55,0.305,0.359,-0.299
CCGAGTAGGTTATGGGGGATTCAGGCAACGGTGA,1.28,1.3,1.08,0.281,0.959,1.58,1.7,1.45,1.12
CCTAGTTGATCAAGGTCACACACGCTATAGGTAC,4.44,4.24,4.06,2.8,4.2,4.25,4.11,4.91,4.32
CAGCCTAAGTCAGGGCCAGTATAGGAGGAACGTT,0.00988,-0.148,-0.0459,-0.572,-0.223,-0.328,-0.317,-0.626,-0.363
CCTTACGGGTCACTGACAAGTTATAGCATTTGGA,2.62,4.86,4.71,1.85,5.12,2.29,0.165,3.07,0.93
TGTCATAGTTCAAAGGTAACGTAAGTATCCACAC,2.51,4.15,3.54,2.09,5.18,2.6,0.118,2.96,1.23
AGAATGATGTTATTAAGATCAGGGAATTGCGGTC,-0.502,0.0118,0.00602,-0.521,0.203,0.093,-0.511,0.0323,-0.127
GCTATTAGTTGAAAGGGCAACCGCATGATTCTCG,1.73,1.4,1.04,0.935,1.29,0.332,-0.105,0.504,0.195
TCTGCTAGGTCAACGATGGTCAGCAAATCTGCTA,3.35,3.94,5.26,0.984,2.45,3.17,0.756,1.64,-0.402
ATCTCTAGGTAAAGGTTCAGTGAATCCCGAGGAT,1.24,1.03,1.05,0.869,1.01,1.1,0.351,1.09,1.99
ATCTAAAGGTCGAGGTGAGTATAGAGAAAGGGAA,3.3,4.54,4.69,1.33,4.82,3.09,1.31,3.08,0.632
GCTGCTAGGTCAATTGATGGTCAGCTAAAGCTCG,2.95,4.28,4.03,1.37,1.95,2.22,-0.157,0.815,-0.476
CGAACGAGGGCATGAGTTGATAGTAAATGCCGAT,0.956,1.48,1.7,2.41,1.09,1.33,-0.0333,1.17,1.98
TCTAGCAGGCGAGAGGGTCACTCAAGAGGTACGG,2.17,2.04,1.83,-0.024,2.15,1.52,-0.333,1.49,0.103
TCTTGTAGATCAATAGAGGTTAAGAAAGTGCGCT,1.1,0.791,0.296,0.705,1.28,2.07,-0.31,1.8,0.3
TCATATATGTAAACAGGTGAAAGTCCGTAAGTTA,0.609,0.551,0.376,1.85,0.989,0.84,0.27,1.31,0.413
TCTCGGAGGACAAGAAAGGTCAGAGCTCGACATC,4.61,4.01,4.75,0.958,3.39,3.24,0.472,2.67,0.546
TAGCCTAGGTCATTGGGCCAGTATGGTACGCATC,2.8,3.75,3.81,1.46,2.73,2.81,0.583,2,0.715
CGTCAGAGTTCAACTAAGGTAACGTAAAGCACGC,3.58,5.39,6.02,4.87,5.49,5.18,1.68,5.28,4.58
GCTGCTAGGTCACCTGATGGTCAGCTAAAGCTCG,3.33,4.88,5.27,1.18,2.64,3,1.57,1.31,-0.0693
CTTCAAAGTTCAACTAAGGTAACGTAAAGCACGC,4.33,5.92,6.84,4.36,5.26,5.38,2.06,4.63,3.94
